# Source: PubChem BioAssay (Tox21)
# Results filed as inconclusive are left out. A call without a number means that no potency is given here. The source made the active and inactive calls. The call rests on the fitted dose curve; in most records, active means well fitted activation curve with a large enough effect in the repeat runs; inconclusive means weak or mixed curves; inactive means no such curve, though single readings can be large or run the other way.
# Molecular target: Nuclear receptor subfamily 1 group I member 2 (Homo sapiens) (UniProt O75469)
# Experiment: CYP3A4 induction through human pregnane X receptor (PXR) by small molecules, qHTS assay (AID 1346984); further: nearly all actives have a fitted effect of over 40% in size
# Conditions: DPX-2 HepG2 PXR, CYP3A4-luciferin luminescence, 24 h; series mostly up to 46.1 µM
# From the text: National Center for Advancing Translational Sciences [NCATS]
# NIH Chemical Genomics Center [NCGC]
# U.S. Environmental Protection Agency [EPA]
# National Institutes of Environmental Health Sciences [NIEHS]
# National Toxicology Program [NTP]
# The Pregnane X receptor (PXR), a ligand activated nuclear receptor plays a critical role in the regulation of genes involved in drug metabolism and transporters. Activation of PXR is responsible for unwanted adverse drug reactions. PXR binds xenobiotics and when compounds interact with PXR enhances the expression of CYP3A genes. Identifying the compounds with the potential for PXR activation and CYP3A4 induction can be of importance in improving the efficacy of drugs with less toxicity and avoiding drug-drug interactions.
# DPX-2 (Puracyp, Inc.) cell lines, used for screening against human PXR activation has HepG2 cells co-transfected with a PXR response element and a luciferase construct containing CYP3A4 promoter. Increase in luciferase activity can be used to identify the compounds that cause the induction of CYP3A4.
# DPX-2 cells were dispensed at 2,000 cells per well in 5uL of assay medium into white, solid-bottom 1536-well plates using a Multidrop Combi dispenser (Thermo Scientific). The assay plates were incubated at 37C for 5hr before transferring 23nL of test compounds dissolved in DMSO and positive control via Pintool station (Wako). The assay plates were incubated at 37C for 24hr. After 24hr compound treatment, 1uL of 3uM (final concentration) P450 substrate (P450-Glo CYP3A4 screening system with Luciferin-IPA, Promega) was added by a Flying Reagent Dispenser (FRD, Aurora Discovery). The assay plates were incubated for 3hr at 37C. Then 5ul One-Glo assay reagent (Promega) was added to each plate by an FRD and following 30 min incubation at room temperature, luciferase activity was quantified on a ViewLux plate reader (Perkin Elmer).
# Potency means the concentration at half of the fitted maximal effect.
row,SMILES,Potency
1,CC(=O)N/N=C/c1ccc([N+](=O)[O-])o1,inactive
2,Cc1ccc(Cl)c(Nc2ccccc2C(=O)O)c1Cl,inactive
3,COc1ncnc(NS(=O)(=O)c2ccc(N)cc2)c1OC,inactive
4,O=C(O)CCC(=O)C(=O)O,inactive
5,C=Cc1ccc(S(=O)(=O)O)cc1,inactive
6,Oc1ccc(Cl)c2cccnc12,2.51 µM (active)
7,O=C(O)CCc1nc(-c2ccccc2)c(-c2ccccc2)o1,inactive
8,CN1C(C(=O)Nc2ccccn2)=C(O)c2sccc2S1(=O)=O,inactive
9,CN(C)CCC=C1c2ccccc2C=Cc2ccccc21,31.6 µM (active)
10,Clc1ccc(Nc2nnc(Cc3ccncc3)c3ccccc23)cc1,inactive
11,CC1(CN2CCC(n3c(=O)[nH]c4ccccc43)CC2)OCc2ccccc2-n2cccc21 (stereo not given),inactive
12,Nc1ncnc2c1ncn2[C@H]1CC[C@@H](CO)O1,inactive
13,Cc1cc2c(OCC(CNC(C)(C)C)OC(=O)c3ccccc3)cccc2[nH]1 (stereo not given),inactive
14,O=C(OCC(O)CO)c1ccccc1Nc1ccnc2cc(Cl)ccc12 (stereo not given),inactive
15,O=C(/C=C/c1ccc(O)c(O)c1)O[C@@H]1C[C@@](OC(=O)/C=C/c2ccc(O)c(O)c2)(C(=O)O)C[C@@H](O)[C@@H]1O,inactive
16,CC(C)=CCC1C(=O)N(c2ccccc2)N(c2ccccc2)C1=O,5.01 µM (active)
17,CCCCOc1ccc(OCCCN2CCOCC2)cc1,inactive
18,O=C(O)c1ccc(OCCCOc2ccc(C(=O)O)cc2)cc1,inactive
19,CC[N+](CC)(CCNC(=O)C(=O)NCC[N+](CC)(CC)Cc1ccccc1Cl)Cc1ccccc1Cl,inactive
20,C[C@@H]1CC(=O)NN=C1c1ccc(NN=C(C#N)C#N)cc1,inactive

row,SMILES,Potency
1,CCCC(C(=O)OCCN(CC)CC)(c1ccccc1)c1ccccc1,10 µM (active)
2,CCOc1ccccc1O[C@H](c1ccccc1)[C@H]1CNCCO1,inactive
3,C[C@@H](O)[C@H]1C(=O)N2C(C(=O)O)=C([C@H]3CCCO3)S[C@H]12,inactive
4,C[C@]12CC[C@@H]3c4ccc(O)cc4CC[C@H]3[C@@H]1CC[C@@H]2OC(=O)CCC1CCCC1,inactive
5,C/C=C(/C(=C/C)c1ccc(O)cc1)c1ccc(O)cc1,inactive
6,CCCCCCNC(=O)n1cc(F)c(=O)[nH]c1=O,0.794 µM (active)
7,CN1CCCC(n2nc(Cc3ccc(Cl)cc3)c3ccccc3c2=O)CC1 (stereo not given),28.2 µM (active)
8,O=C1C(=O)c2ccccc2C(O)=C1C1CCC(c2ccc(Cl)cc2)CC1 (stereo not given),2.51 µM (active)
9,Oc1cccc(O)c1O,inactive
10,CCN(CC)CCNC(=O)COc1ccc(OC)cc1,inactive
11,O=C(CCCN1CC=C(n2c(=O)[nH]c3ccccc32)CC1)c1ccc(F)cc1,inactive
12,O=C1c2ccccc2C(=O)C1c1ccc(Br)cc1,25.1 µM (active)
13,O[C@@H]1CO[C@H]2[C@@H]1OC[C@@H]2O,inactive
14,C[C@]1(Cn2ccnn2)[C@H](C(=O)O)N2C(=O)C[C@H]2S1(=O)=O,inactive
15,CC1(C)O[C@@H]2C[C@H]3[C@@H]4C[C@H](F)C5=CC(=O)C=C[C@]5(C)[C@H]4[C@@H](O)C[C@]3(C)[C@]2(C(=O)CO)O1,inactive
16,CN1C(=O)OC(C)(C)C1=O,inactive
17,CC(=O)OCC(=O)NCCCOc1cccc(CN2CCCCC2)c1,inactive
18,C=C1c2cccc(O)c2C(O)=C2C(=O)[C@]3(O)C(O)=C(C(N)=O)C(=O)[C@@H](N(C)C)[C@@H]3[C@@H](O)[C@H]12,inactive
19,CN(C)CCN1C(=O)c2ccccc2N(C)c2ccccc21,inactive
20,CCOC(C)=O,inactive
